Test results as given in the supplement of paper PMC10849652.
About 7,900 targets were measured; listed, in parts, are those with a hit and a random draw of the rest. About 0.6% of all pairs of compound and target were hits.

Legend:
Test in all cases: log2 fold change, soluble protein after heating vs DMSO (PISA); higher = thermal stabilisation; K562 cells, 10 uM, 30 min; active = over 0.2 and 3.5 SD of the protein, either way, in both replicates (recomputed)
[1] = compound: CS(=O)(=O)c1ccc(-c2cnc(N)c(C(=O)Nc3ccccc3)n2)cc1
How it was run: (§1)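 K562 cells at 2×10^6 cells/mL were exposed to 10 μM compound for 30 min, then aliquots were heated for 3 min across 48°C-58°C, pooled, and extracted in PBS containing 0.5% NP-40 at 4°C. The supernatant after 21,000xg for 90 min was taken as soluble protein and measured by TMTpro 16plex LC-MS/MS with channel sums equalised. Thermal stability is reported relative to control samples, with values from duplicates. Fold changes are given on a log2 scale.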

crizotinib = compound: C[C@@H](Oc1cc(-c2cnn(C3CCNCC3)c2)cnc1N)c1c(Cl)ccc(F)c1Cl [crizotinib]
How it was run: as §1

[2] = compound: C[C@@H]1COCCN1C2=NC(=NC(=C2)C3(CC3)S(=O)(=O)C)C4=C5C=CNC5=CC=C4
How it was run: as §1

[3] = compound: C[C@H](C1=CC=C(C=C1)C(=O)NC2=C3C=CNC3=NC=C2)N
How it was run: as §1

duvelisib = compound: C[C@H](Nc1ncnc2nc[nH]c12)c1cc2cccc(Cl)c2c(=O)n1-c1ccccc1 [duvelisib]
How it was run: as §1

gandotinib = compound: Cc1cc(Nc2cc(CN3CCOCC3)c3nc(C)c(Cc4ccc(Cl)cc4F)n3n2)n[nH]1 [gandotinib]
How it was run: as §1

tozasertib = compound: Cc1cc(Nc2cc(N3CCN(C)CC3)nc(Sc3ccc(NC(=O)C4CC4)cc3)n2)n[nH]1 [tozasertib]
How it was run: as §1

[4] = compound: Cc1cc(SCc2sc(-c3ccc(C(F)(F)F)cc3)nc2C)ccc1OCC(=O)O
How it was run: as §1

doramapimod = compound: Cc1ccc(-n2nc(C(C)(C)C)cc2NC(=O)Nc2ccc(OCCN3CCOCC3)c3ccccc23)cc1 [doramapimod]
How it was run: as §1

ispinesib = compound: Cc1ccc(C(=O)N(CCCN)[C@@H](c2nc3cc(Cl)ccc3c(=O)n2Cc2ccccc2)C(C)C)cc1 [ispinesib]
How it was run: as §1

bafetinib = compound: Cc1ccc(NC(=O)c2ccc(CN3CC[C@H](N(C)C)C3)c(C(F)(F)F)c2)cc1Nc1nccc(-c2cncnc2)n1 [bafetinib]
How it was run: as §1

[5] = compound: Cc1cccc(CC(=O)N2CCc3c2ccc(-c2cn(C)c4ncnc(N)c24)c3F)n1
How it was run: as §1

nilotinib = compound: Cc1cn(-c2cc(NC(=O)c3ccc(C)c(Nc4nccc(-c5cccnc5)n4)c3)cc(C(F)(F)F)c2)cn1 [nilotinib]
How it was run: as §1

[6] = compound: Cc1nc(Nc2n[nH]c3c2CN(C(=O)N[C@H](CN(C)C)c2ccccc2)C3(C)C)c2sccc2n1
How it was run: as §1

dasatinib = compound: Cc1nc(Nc2ncc(C(=O)Nc3c(C)cccc3Cl)s2)cc(N2CCN(CCO)CC2)n1 [dasatinib]
How it was run: as §1

[7] = compound: Cc1ncc(-c2ccnc(Nc3ccc(S(C)(=O)=O)cc3)n2)n1C(C)C
How it was run: as §1

[8] = compound: Cn1cc(-c2ccc3c(c2)CCN3C(=O)Cc2cccc(C(F)(F)F)c2)c2c(N)ncnc21
How it was run: as §1

[9] = compound: Cn1cc(-c2ccc3nnc(C(F)(F)c4ccc5ncccc5c4)n3n2)cn1
How it was run: as §1

tipifarnib = compound: Cn1cncc1[C@@](N)(c1ccc(Cl)cc1)c1ccc2c(c1)c(-c1cccc(Cl)c1)cc(=O)n2C [tipifarnib]
How it was run: as §1

mubritinib = compound: FC(F)(F)c1ccc(/C=C/c2nc(COc3ccc(CCCCn4ccnn4)cc3)co2)cc1 [mubritinib]
How it was run: as §1

Measured: log2 fold change

RBM22 (UniProt Q9NW64)
inactive: [1] -0.045 | crizotinib 0.061 | [2] -0.053 | [3] 0.121 | duvelisib -0.052 | gandotinib -0.04 | tozasertib -0.052 | [4] 0 | doramapimod -0.025 | ispinesib -0.053 | bafetinib -0.085 | [5] 0 | nilotinib -0.019 | [6] -0.051 | dasatinib -0.07 | [7] 0.024 | [8] -0.133 | [9] -0.071 | tipifarnib 0.008 | mubritinib -0.048

SH3GLB2 (UniProt Q9NR46)
Sequence of UniProt Q9NR46 (Q9NR46 whole entry, looked up): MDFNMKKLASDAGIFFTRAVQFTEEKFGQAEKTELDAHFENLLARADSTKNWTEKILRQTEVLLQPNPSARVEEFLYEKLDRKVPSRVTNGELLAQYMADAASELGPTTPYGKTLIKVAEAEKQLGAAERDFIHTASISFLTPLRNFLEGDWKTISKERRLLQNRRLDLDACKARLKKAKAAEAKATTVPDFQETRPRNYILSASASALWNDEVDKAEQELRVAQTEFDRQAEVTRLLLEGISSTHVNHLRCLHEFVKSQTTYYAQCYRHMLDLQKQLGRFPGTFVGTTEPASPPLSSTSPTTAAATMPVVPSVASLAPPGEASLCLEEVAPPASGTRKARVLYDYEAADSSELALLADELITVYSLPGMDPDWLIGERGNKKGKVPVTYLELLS
inactive: [1] 0.031 | crizotinib -0.104 | [2] -0.101 | [3] 0.013 | duvelisib -0.022 | gandotinib -0.183 | tozasertib 0.014 | [4] 0.073 | doramapimod 0.013 | ispinesib -0.052 | bafetinib -0.029 | [5] 0.044 | nilotinib -0.051 | [6] -0.15 | dasatinib -0.147 | [7] -0.066 | [8] 0.006 | [9] -0.1 | tipifarnib -0.091 | mubritinib 0.098

SAMD4B (UniProt Q5PRF9)
Sequence of UniProt Q5PRF9 (Q5PRF9 whole entry, looked up): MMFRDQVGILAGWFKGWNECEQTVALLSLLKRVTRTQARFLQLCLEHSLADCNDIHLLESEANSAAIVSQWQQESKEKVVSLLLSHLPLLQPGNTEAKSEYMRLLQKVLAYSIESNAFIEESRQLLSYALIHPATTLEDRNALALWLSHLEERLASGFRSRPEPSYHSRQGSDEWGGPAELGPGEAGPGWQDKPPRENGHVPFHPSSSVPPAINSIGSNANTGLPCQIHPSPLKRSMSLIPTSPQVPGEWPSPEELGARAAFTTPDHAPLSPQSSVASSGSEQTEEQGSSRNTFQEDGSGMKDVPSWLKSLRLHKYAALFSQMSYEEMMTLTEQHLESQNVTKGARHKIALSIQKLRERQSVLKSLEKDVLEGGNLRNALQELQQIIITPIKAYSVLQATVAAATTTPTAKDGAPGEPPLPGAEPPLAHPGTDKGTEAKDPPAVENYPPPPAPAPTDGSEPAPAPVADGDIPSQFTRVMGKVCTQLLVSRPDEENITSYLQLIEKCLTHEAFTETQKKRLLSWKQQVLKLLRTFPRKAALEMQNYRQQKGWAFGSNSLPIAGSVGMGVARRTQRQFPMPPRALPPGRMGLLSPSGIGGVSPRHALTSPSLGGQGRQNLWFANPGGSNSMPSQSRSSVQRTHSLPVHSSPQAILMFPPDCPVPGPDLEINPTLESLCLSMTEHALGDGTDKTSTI
active: crizotinib -0.527
inactive: [1] -0.102 | [2] -0.036 | [3] 0.009 | duvelisib -0.067 | gandotinib -0.135 | tozasertib -0.154 | [4] 0.029 | doramapimod 0.073 | ispinesib -0.082 | bafetinib -0.436 | [5] 0.125 | nilotinib -0.167 | [6] -0.312 | dasatinib -0.296 | [7] 0.002 | [8] -0.072 | [9] -0.042 | tipifarnib 0.09

RPS3 (UniProt P23396)
inactive: [1] -0.07 | crizotinib 0.025 | [2] -0.258 | [3] 0.203 | duvelisib -0.06 | gandotinib 0.134 | tozasertib 0.022 | [4] 0.045 | doramapimod 0.077 | ispinesib -0.127 | bafetinib 0.219 | [5] -0.004 | nilotinib -0.009 | [6] 0.193 | dasatinib 0.063 | [7] -0.056 | [8] -0.132 | [9] -0.028 | tipifarnib 0.075 | mubritinib -0.045

SCAF11 (UniProt Q99590)
Sequence of UniProt Q99590 (Q99590 whole entry, looked up): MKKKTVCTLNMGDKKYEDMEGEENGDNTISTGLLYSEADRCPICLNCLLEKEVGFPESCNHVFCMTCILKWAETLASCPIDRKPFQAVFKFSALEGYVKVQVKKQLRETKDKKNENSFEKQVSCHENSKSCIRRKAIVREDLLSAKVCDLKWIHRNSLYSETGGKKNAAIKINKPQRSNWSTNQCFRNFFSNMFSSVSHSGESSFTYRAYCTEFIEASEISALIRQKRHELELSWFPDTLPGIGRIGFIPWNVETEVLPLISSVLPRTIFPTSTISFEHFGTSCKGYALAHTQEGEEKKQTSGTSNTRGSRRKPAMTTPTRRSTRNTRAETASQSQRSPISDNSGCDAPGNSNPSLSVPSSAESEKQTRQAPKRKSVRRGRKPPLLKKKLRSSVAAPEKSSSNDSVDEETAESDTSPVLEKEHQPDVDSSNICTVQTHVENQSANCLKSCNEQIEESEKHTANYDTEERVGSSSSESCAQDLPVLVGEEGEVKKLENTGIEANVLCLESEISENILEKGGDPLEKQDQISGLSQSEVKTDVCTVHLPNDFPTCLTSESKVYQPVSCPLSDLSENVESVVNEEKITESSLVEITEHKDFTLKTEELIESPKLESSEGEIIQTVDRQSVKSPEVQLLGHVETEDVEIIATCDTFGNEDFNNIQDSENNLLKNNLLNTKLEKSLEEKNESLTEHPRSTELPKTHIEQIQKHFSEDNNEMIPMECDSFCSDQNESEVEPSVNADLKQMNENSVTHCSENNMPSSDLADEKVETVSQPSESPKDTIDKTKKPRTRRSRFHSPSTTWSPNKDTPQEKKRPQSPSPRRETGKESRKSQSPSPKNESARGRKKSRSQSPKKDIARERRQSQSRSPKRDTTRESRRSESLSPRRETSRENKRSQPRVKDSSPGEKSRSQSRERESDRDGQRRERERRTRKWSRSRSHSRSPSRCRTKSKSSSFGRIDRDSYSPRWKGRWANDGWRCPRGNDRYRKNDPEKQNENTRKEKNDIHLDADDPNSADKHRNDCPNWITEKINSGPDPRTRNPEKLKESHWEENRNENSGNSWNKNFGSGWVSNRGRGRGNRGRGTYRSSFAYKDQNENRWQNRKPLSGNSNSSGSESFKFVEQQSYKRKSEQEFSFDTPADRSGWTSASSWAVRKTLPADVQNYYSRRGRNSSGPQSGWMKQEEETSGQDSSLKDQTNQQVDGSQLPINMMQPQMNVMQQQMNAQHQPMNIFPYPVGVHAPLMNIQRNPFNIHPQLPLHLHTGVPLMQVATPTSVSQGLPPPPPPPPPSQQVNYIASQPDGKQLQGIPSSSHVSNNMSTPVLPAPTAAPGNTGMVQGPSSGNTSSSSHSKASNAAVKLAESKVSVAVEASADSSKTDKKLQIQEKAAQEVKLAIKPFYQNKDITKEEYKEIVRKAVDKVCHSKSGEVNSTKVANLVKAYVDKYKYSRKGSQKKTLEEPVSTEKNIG
inactive: [1] 0.021 | crizotinib -0.06 | [2] -0.069 | [3] 0.229 | duvelisib -0.069 | gandotinib 0.543 | tozasertib -0.037 | [4] -0.106 | doramapimod -0.05 | ispinesib -0.012 | bafetinib 0.173 | [5] -0.144 | nilotinib 0.078 | [6] -0.007 | dasatinib 0.144 | [7] 0.379 | [8] -0.05 | [9] -0.03 | tipifarnib 0.067 | mubritinib 0.052

RIPK1 (UniProt Q13546)
Sequence of UniProt Q13546 (Q13546 whole entry, looked up): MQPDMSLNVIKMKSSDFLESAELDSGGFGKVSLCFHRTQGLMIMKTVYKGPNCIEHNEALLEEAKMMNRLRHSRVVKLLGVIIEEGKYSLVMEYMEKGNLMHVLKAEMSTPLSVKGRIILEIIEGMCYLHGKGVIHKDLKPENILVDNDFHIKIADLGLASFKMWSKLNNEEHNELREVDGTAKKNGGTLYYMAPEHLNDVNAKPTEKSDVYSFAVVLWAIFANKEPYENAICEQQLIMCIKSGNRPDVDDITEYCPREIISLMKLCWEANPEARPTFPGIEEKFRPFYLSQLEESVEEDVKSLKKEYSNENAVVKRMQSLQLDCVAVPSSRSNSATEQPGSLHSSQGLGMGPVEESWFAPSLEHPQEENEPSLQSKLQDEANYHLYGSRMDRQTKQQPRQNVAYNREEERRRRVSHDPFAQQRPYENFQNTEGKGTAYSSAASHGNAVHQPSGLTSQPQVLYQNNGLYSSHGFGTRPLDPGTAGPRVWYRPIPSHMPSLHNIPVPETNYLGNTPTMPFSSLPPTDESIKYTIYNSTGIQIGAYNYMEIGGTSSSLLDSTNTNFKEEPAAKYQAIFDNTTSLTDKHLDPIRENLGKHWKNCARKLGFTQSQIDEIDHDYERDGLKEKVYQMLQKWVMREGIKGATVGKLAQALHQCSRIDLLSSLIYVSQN
active: tozasertib 1.05 | [5] 1.12 | [7] 1.18 | [8] 1.49
inactive: [1] 0.058 | crizotinib 0.274 | [2] -0.01 | [3] 0.09 | duvelisib -0.1 | gandotinib 0.301 | [4] 0.118 | doramapimod 0.031 | ispinesib -0.155 | bafetinib 0.209 | nilotinib -0.007 | [6] -0.196 | dasatinib 0.197 | [9] -0.052 | tipifarnib -0.121 | mubritinib -0.089

REEP4 (UniProt Q9H6H4)
Sequence of UniProt Q9H6H4 (Q9H6H4 whole entry, looked up): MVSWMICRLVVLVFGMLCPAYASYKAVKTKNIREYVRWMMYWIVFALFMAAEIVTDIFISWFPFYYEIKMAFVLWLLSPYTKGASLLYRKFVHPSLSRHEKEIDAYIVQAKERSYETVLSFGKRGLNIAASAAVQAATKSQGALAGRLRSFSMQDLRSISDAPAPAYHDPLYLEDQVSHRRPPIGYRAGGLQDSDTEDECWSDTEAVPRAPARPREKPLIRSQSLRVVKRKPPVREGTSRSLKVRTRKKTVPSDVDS
inactive: [1] -0.015 | crizotinib -0.148 | [2] -0.027 | [3] 0.02 | duvelisib -0.013 | gandotinib 0.001 | tozasertib -0.111 | [4] 0.02 | doramapimod 0.06 | bafetinib 0.021 | [5] 0.127 | nilotinib -0.017 | [6] -0.077 | dasatinib -0.079 | [7] 0.067 | [8] -0.052 | [9] -0.056 | tipifarnib -0.109 | mubritinib -0.04
active: ispinesib -0.275

SERINC3 (UniProt Q13530)
Sequence of UniProt Q13530 (Q13530 whole entry, looked up): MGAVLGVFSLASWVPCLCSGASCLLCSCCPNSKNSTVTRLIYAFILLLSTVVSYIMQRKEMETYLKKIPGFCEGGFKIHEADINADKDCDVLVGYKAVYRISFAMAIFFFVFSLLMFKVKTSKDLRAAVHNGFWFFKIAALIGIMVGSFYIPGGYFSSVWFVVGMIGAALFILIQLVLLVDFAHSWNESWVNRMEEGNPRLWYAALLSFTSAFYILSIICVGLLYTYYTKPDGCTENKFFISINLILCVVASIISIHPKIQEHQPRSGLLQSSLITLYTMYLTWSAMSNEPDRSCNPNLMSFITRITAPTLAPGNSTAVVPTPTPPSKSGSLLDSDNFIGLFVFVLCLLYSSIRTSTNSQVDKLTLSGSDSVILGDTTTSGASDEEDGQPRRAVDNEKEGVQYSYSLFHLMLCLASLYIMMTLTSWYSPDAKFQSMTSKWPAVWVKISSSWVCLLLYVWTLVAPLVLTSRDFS
inactive: [1] 0.15 | crizotinib -0.228 | [2] 0.017 | [3] 0.225 | duvelisib 0.162 | gandotinib -0.088 | tozasertib 0.046 | [4] 0.096 | doramapimod -0.051 | ispinesib -0.17 | bafetinib -0.031 | [5] -0.035 | nilotinib 0.02 | [6] 0.039 | dasatinib -0.123 | [7] 0.07 | [8] -0.014 | [9] -0.077 | tipifarnib -0.115 | mubritinib 0.009

RTN4IP1 (UniProt Q8WWV3)
inactive: [1] 0.015 | crizotinib -0.084 | [2] 0.064 | [3] -0.045 | duvelisib 0.276 | gandotinib 0.117 | tozasertib -0.108 | [4] 0.225 | doramapimod 0.041 | ispinesib -0.137 | bafetinib -0.178 | [5] -0.07 | nilotinib 0.171 | [6] -0.194 | dasatinib 0.189 | [7] -0.008 | [8] 0.121 | [9] 0.168 | tipifarnib 0.041 | mubritinib 0.122

RIC8A isoform 3 (UniProt Q9NPQ8)
Sequence of UniProt Q9NPQ8 (Q9NPQ8 whole entry, looked up): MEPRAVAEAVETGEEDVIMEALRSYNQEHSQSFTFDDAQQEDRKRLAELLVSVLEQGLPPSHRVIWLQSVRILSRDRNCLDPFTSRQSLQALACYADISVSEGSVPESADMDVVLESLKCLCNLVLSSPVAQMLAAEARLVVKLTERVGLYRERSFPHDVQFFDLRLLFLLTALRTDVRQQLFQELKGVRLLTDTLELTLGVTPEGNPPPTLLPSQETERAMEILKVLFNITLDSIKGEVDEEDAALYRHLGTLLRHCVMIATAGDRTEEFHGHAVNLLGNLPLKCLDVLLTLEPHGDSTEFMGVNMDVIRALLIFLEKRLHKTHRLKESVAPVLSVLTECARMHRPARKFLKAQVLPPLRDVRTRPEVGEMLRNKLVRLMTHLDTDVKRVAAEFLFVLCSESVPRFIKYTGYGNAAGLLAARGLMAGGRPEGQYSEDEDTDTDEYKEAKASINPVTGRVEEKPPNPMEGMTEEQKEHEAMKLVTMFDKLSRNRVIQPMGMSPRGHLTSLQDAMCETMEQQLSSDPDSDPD
inactive: [1] 0.042 | crizotinib -0.085 | [2] -0.036 | [3] 0.094 | duvelisib 0.036 | gandotinib -0.038 | tozasertib 0.177 | [4] 0.193 | doramapimod 0.094 | ispinesib -0.145 | bafetinib 0.042 | [5] -0.062 | nilotinib -0.041 | [6] -0.043 | dasatinib -0.108 | [7] 0.088 | [8] 0.03 | [9] 0.014 | tipifarnib -0.1 | mubritinib -0.095

RSRC2 (UniProt Q7L4I2)
Sequence of UniProt Q7L4I2 (Q7L4I2 whole entry, looked up): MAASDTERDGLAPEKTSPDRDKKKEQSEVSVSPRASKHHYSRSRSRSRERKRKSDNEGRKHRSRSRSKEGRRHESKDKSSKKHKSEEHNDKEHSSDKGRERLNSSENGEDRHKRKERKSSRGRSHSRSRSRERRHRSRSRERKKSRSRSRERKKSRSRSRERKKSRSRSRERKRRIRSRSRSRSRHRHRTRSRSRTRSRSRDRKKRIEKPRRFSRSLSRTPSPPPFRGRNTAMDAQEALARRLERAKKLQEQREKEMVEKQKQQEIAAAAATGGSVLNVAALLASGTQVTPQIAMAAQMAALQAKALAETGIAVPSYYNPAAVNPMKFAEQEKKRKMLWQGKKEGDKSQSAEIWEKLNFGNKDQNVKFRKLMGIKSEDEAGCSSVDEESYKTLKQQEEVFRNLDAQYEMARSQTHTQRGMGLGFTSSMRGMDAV
inactive: [1] 0.02 | crizotinib 0.022 | [2] -0.018 | [3] -0.095 | duvelisib 0.002 | gandotinib 0.052 | tozasertib -0.058 | [4] -0.039 | doramapimod -0.022 | ispinesib 0.087 | bafetinib -0.091 | [5] -0.091 | nilotinib 0 | dasatinib 0.002 | [7] -0.028 | [8] -0.007 | [9] -0.056 | tipifarnib 0.012 | mubritinib 0.02
active: [6] -2.11

RRP12 (UniProt Q5JTH9)
inactive: [1] -0.056 | crizotinib -0.074 | [2] -0.242 | duvelisib -0.014 | gandotinib 0.074 | tozasertib -0.092 | [4] 0.053 | doramapimod 0.203 | ispinesib -0.172 | bafetinib 0.01 | [5] -0.036 | nilotinib -0.082 | [6] 0.088 | dasatinib -0.028 | [7] 0.184 | [8] -0.136 | [9] -0.123 | tipifarnib -0.035 | mubritinib -0.096
active: [3] 0.811

SEC23IP (UniProt Q9Y6Y8)
inactive: [1] 0.142 | crizotinib -0.238 | [2] 0.055 | [3] 0.039 | duvelisib 0.021 | gandotinib -0.212 | tozasertib -0.002 | [4] 0.074 | doramapimod 0.043 | ispinesib -0.166 | bafetinib -0.23 | [5] 0.036 | nilotinib -0.017 | [6] -0.061 | dasatinib -0.143 | [7] -0.026 | [8] 0.148 | [9] 0.009 | tipifarnib -0.057 | mubritinib 0.014

RAVER1 (UniProt E9PAU2)
inactive: [1] 0.061 | crizotinib 0.049 | [2] 0.188 | [3] -0.381 | duvelisib 0.066 | gandotinib -0.091 | tozasertib 0.264 | [4] 0.132 | doramapimod 0.002 | ispinesib -0.171 | bafetinib -0.155 | [5] 0 | nilotinib -0.091 | [6] -0.319 | dasatinib -0.309 | [7] -0.299 | [8] 0.155 | [9] 0.011 | tipifarnib -0.351 | mubritinib 0.134

RPS25 (UniProt P62851)
inactive: [1] -0.101 | crizotinib -0.041 | [2] -0.286 | [3] 0.239 | duvelisib -0.083 | gandotinib 0.239 | tozasertib 0.028 | [4] 0.032 | doramapimod 0.178 | ispinesib -0.148 | bafetinib 0.259 | [5] -0.007 | nilotinib 0.015 | [6] 0.174 | dasatinib 0.07 | [7] -0.032 | [8] -0.177 | [9] -0.077 | tipifarnib 0.062 | mubritinib -0.068

RPS21 (UniProt P63220)
inactive: [1] -0.053 | crizotinib 0.141 | [2] -0.108 | [3] 0.044 | duvelisib -0.001 | gandotinib 0.048 | tozasertib -0.005 | [4] -0.004 | doramapimod -0.022 | ispinesib 0.015 | bafetinib 0.087 | [5] -0.057 | nilotinib 0.011 | [6] 0.072 | dasatinib 0.1 | [7] -0.012 | [8] -0.009 | [9] -0.004 | tipifarnib 0.017 | mubritinib 0.002
